# Measured values reported in PubChem BioAssay.
# “And” between values parts separate entries of the source, which are not always exact repeats. Equal entries are not always repeated. Records with an inconclusive call do not appear. The source made the active and inactive calls. Unless noted, cut-off not given; nearly all actives show AC50 up to about 30 µM.
# How the values were obtained:
# [1] = growth inhibition of DIPG glioma cells, dose response, cell-based, SU-DIPG-XIII, MIPE4.0, CellTiter-Glo, qHTS (AID 1347061; cut-off not given, nearly all actives have AC50 up to about 37 µM;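 further: cells exposed to compound for 48 hours before readout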); settings: SU-DIPG-XIII viability, CellTiter-Glo ATP luminescence
# [2] = growth inhibition of DIPG glioma cells, dose response, cell-based, JHH-DIPG-1, MIPE4.0, CellTiter-Glo, qHTS (AID 1347062; cut-off not given, nearly all actives have AC50 up to about 27 µM;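 on AC50: cells exposed to compound for two days before readout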); settings: JHH-DIPG-1 viability, CellTiter-Glo ATP luminescence
# [3] = growth inhibition of DIPG glioma cells, dose response, cell-based, SU-DIPG-IV, MIPE4.0, CellTiter-Glo, qHTS (AID 1347063); settings: SU-DIPG-IV viability, CellTiter-Glo ATP luminescence;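 further: compound exposure lasted 48 hours before the viability readout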
# [4] = SU-DIPG-VI glioma cell viability, MIPE4.0 library, CellTiter-Glo luminescence, qHTS (AID 1347066); settings: CellTiter-Glo ATP luminescence;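 further: cells exposed to compound for 48 hours before readout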
# [5] = sensitizers of A549 cells to miR-34 induction, primary screen, imaging, A549 dox-inducible miR-34, nuclei and caspase counts (AID 1347080;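 active means compounds whose cell count with miR-34 switched on is under 0.7 times the count with it off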); settings: A549 miR-34 inducible, Hoechst nuclei count, 48 h
# [6] = survival rescue of mitochondrial mutant cells in low glucose, primary screen, MELAS cybrids, Rieske KO mouse fibroblasts, CellTiter-Glo (AID 1508586;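 active means mean z-score across replicates of 1.96 or higher in either the MELAS or the Rieske mutant cell line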;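 further: z relative to plate mean and SD of compound and empty wells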)
# [7] = viability loss in pontine glioma line – cell-based, SU-DIPG-XXV, MIPE5.0, CellTiter-Glo, qHTS, dose response (AID 1347065; cut-off not given, nearly all actives have AC50 up to about 26 µM;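 further: cells exposed to compound for 48 hours before ATP readout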); settings: CellTiter-Glo ATP luminescence
# [8] = JHH-DIPG-1 glioma cell viability, MIPE5.0 library, CellTiter-Glo luminescence, qHTS (AID 1347067; cut-off not given, nearly all actives have AC50 up to about 26 µM;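 further: cells exposed to compound for 48 hours before readout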); settings: JHH-DIPG-1 glioma viability, CellTiter-Glo ATP luminescence
# [9] = SU-DIPG-XXV glioma cell viability, MIPE5.0 library, qHTS (AID 1347068; cut-off not given, nearly all actives have IC50 up to about 30 µM)
# [10] = LFS_MB_P medulloblastoma growth inhibition, cell-based, chromothripsis tumors, cisplatin or BGB combos (AID 1671449; in the data active means inhibition above about 80%;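 further: cells exposed for 96 hours; 0% = vehicle DMSO and 100% = killing by high DMSO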); settings: LFS_MB_P medulloblastoma cells
# [11] = HDN33 neuroblastoma growth inhibition, cell-based, chromothripsis tumors, cisplatin or BGB combos (AID 1671450; in the data active means inhibition above about 80%;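 further: cells exposed to compound for four days; 0% = vehicle DMSO and 100% = cell killing by high DMSO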); settings: HDN33 neuroblastoma cells, stronger effect = higher value
# [12] = ICB984 medulloblastoma cell growth inhibition, synergistic combos for chromothripsis tumors, cisplatin or BGB combos (AID 1671451; call rule not given here;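 further: cells exposed for 96 hours before readout; 0% = vehicle DMSO and 100% = killing by high DMSO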); settings: ICB984 medulloblastoma cells, drug combinations, stronger effect = higher value
# [13] = LFS_MB_1R medulloblastoma cell growth inhibition, synergistic combos for chromothripsis tumors, cisplatin or BGB combos (AID 1671452; in the data active means inhibition above about 80%;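 further: cells exposed for 96 hours before readout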); settings: LFS_MB_1R medulloblastoma cells, stronger effect = higher value
# [14] = HTB85 osteosarcoma cell growth inhibition, synergistic combos for chromothripsis tumors, BGB or cisplatin IC20 combos (AID 1671453; in the data active means inhibition above about 80%;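 further: cells exposed for 96 hours before readout; 0% = vehicle DMSO and 100% = high DMSO killing control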); settings: HTB85 osteosarcoma cells, drug combinations, stronger effect = higher value
# [15] = MDA-MB-436 breast carcinoma cell growth inhibition, synergistic combos for chromothripsis tumors, BGB or cisplatin combos (AID 1671458; call rule not given here;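 further: cells exposed for 96 hours; 0% = vehicle DMSO and 100% = killing by high DMSO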); settings: MDA-MB-436 breast carcinoma growth inhibition, drug combinations, stronger effect = higher value
# [16] = growth inhibition of BT084 medulloblastoma cells, cell-based, ICGC_MB145, cisplatin and BGB IC40 combos (AID 1671461; in the data active means inhibition above about 80%;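 further: cells exposed to drugs for 96 hours; 0% = vehicle DMSO and 100% = high DMSO full killing control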); settings: drug combinations, stronger effect = higher value
# [17] = growth inhibition of RCMB18 medulloblastoma cells, cell-based, cisplatin and BGB IC40 combos (AID 1671462; in the data active means inhibition above about 80%;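 further: cells exposed to compound for four days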); settings: stronger effect = higher value
# [18] = growth inhibition of CRL1545 osteosarcoma cells, cell-based, cisplatin and BGB IC20 combos (AID 1671464; in the data active means inhibition above about 80%;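 further: cells exposed to compound for 96 hours before readout; 0% = vehicle DMSO and 100% = high DMSO killing control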); settings: stronger effect = higher value
# [19] = stronger effect = lower value, cell number ratio, induced over uninduced
# [20] = measured here: relative caspase fold change +Dox/-Dox
# [21] = measured here: total cells with miR-34 induction, stronger effect = lower value
# [22] = measured here: total cells without miR-34 induction
# [23] = MELAS cybrid survival, CellTiter-Glo 48 h, stronger effect = higher value
# [24] = Rieske KO mouse fibroblast survival, CellTiter-Glo 72 h
# [25] = measured here: combination with BGB IC40, at 0.05 µM
# [26] = measured here: with BGB IC20 combination, at 0.5 µM
# [27] = measured here: with cisplatin IC20 combination, at 0.5 µM
# [28] = measured here: combination with cisplatin, at 0.5 µM
smiles,measurement,setting,value
NC(N)=Nc1nc(CSCCC(N)=NS(N)(=O)=O)cs1,outcome,[1],inactive
same,outcome,[2],inactive
same,outcome,[3],inactive
same,outcome,[4],inactive
same,fold change,[5]; [19],0.921 (inactive) and 0.901 (inactive) and 0.846 (inactive)
same,fold change,[5]; [20],1.73 and 0.639 and 1.03
same,cell count,[5]; [21],9300 and 8340 and 7700
same,cell count,[5]; [22],10100 and 9260 and 9100
same,z-score,[6]; [23],0.605 (inactive) and -0.262 (inactive)
same,z-score,[6]; [24],-0.158 and 0.443
N#CC1(c2cccc(C(=O)Nc3cc(Oc4ccc5nc(NC(=O)C6CC6)sc5n4)ccc3F)c2Cl)CC1,AC50,[1],935 nM (active)
same,AC50,[2],18700 nM (active)
same,AC50,[7],833 nM (active)
same,outcome,[4],inactive
CCCCCCCCCCCCCCCC(=O)OC[C@@H](NC(=O)C(Cl)Cl)[C@H](O)c1ccc([N+](=O)[O-])cc1,outcome,[1],inactive
same,outcome,[2],inactive
same,outcome,[3],inactive
same,outcome,[4],inactive
CC(O)C1C(=O)N2C(C(=O)O)=C(SC3CNC(C(=O)N(C)C)C3)C(C)C12 (configuration not stated),outcome,[1],inactive
same,outcome,[2],inactive
same,outcome,[3],inactive
same,outcome,[4],inactive
same,fold change,[5]; [19],0.9 (inactive) and 0.956 (inactive)
same,fold change,[5]; [20],2.32 and 0.899
same,cell count,[5]; [21],9280 and 7430
same,cell count,[5]; [22],10300 and 7780
same,z-score,[6]; [23],-0.432 (inactive)
same,z-score,[6]; [24],0.361
COc1ccc2cc([S+]([O-])Cc3ncc(C)c(OC)c3C)nc2c1,outcome,[1],inactive
same,outcome,[2],inactive
same,outcome,[3],inactive
same,outcome,[4],inactive
Nc1nc(=O)n([C@H]2CSC(CO)O2)cc1F (some centres not stated),outcome,[1],inactive
same,outcome,[2],inactive
same,outcome,[3],inactive
same,outcome,[4],inactive
CC(C)OC(=O)[C@H](C)N[P@](=O)(OC[C@H]1O[C@@H](n2ccc(=O)[nH]c2=O)[C@](C)(F)[C@@H]1O)Oc1ccccc1,outcome,[1],inactive
same,outcome,[2],inactive
same,outcome,[3],inactive
same,outcome,[4],inactive
same,AC50,[8],2630 nM (active)
same,outcome,[9],inactive
same,inhibition,"[10]; at 0.5 µM, stronger effect = higher value",-27.6% (inactive)
same,inhibition,"[10]; measured here: combination with BGB IC20, at 0.005 µM",-8.86%
same,inhibition,"[10]; measured here: combination with BGB IC40, at 0.005 µM",-29.9%
same,inhibition,[10]; [25],-32.6%
same,inhibition,"[10]; measured here: combination with cisplatin, at 0.5 µM, stronger effect = higher value",-25.8%
same,inhibition,"[10]; measured here: combination with cisplatin, at 5 µM, stronger effect = higher value",-29.3%
same,inhibition,"[11]; BGB combo, at 5 µM",-36.1%
same,inhibition,[11]; at 0.5 µM,-7.68% (inactive)
same,inhibition,"[11]; cisplatin combo, at 5 µM",-4.94%
same,inhibition,[11]; [26],-9.88%
same,inhibition,[11]; [27],5.66%
same,inhibition,"[11]; single agent, at 5 µM",-12.1%
same,inhibition,"[12]; BGB IC20 combo, at 0.005 µM",-18%
same,inhibition,"[12]; BGB IC40 combo, at 0.005 µM",-9.03%
same,inhibition,"[12]; BGB IC40 combo, at 0.05 µM",-19.6%
same,inhibition,[12]; at 0.5 µM,-6.96% (inactive)
same,inhibition,"[12]; cisplatin combo, at 0.05 µM",-25.8%
same,inhibition,"[12]; cisplatin combo, at 0.5 µM",-2.19%
same,inhibition,"[12]; cisplatin combo, at 5 µM",-12.1%
same,inhibition,"[12]; measured here: 5 uM single agent, at 5 µM",-20.9%
same,inhibition,[13]; at 0.5 µM,-18.8% (inactive)
same,inhibition,[13]; [25],-16%
same,inhibition,[13]; [28],-13.4%
same,inhibition,"[13]; measured here: combination with cisplatin, at 5 µM",-6.21%
same,inhibition,[14]; at 0.5 µM,14.1% (inactive)
same,inhibition,"[14]; measured here: with BGB IC20, at 0.5 µM",45.6%
same,inhibition,"[14]; measured here: with BGB IC20, at 5 µM",9.23%
same,inhibition,"[14]; measured here: with cisplatin IC20, at 0.5 µM",-3.56%
same,inhibition,"[14]; measured here: with cisplatin IC20, at 5 µM",2.16%
same,inhibition,"[14]; single agent, at 5 µM",7.57%
same,inhibition,[15]; at 0.5 µM,-14.4% (inactive)
same,inhibition,"[15]; measured here: BGB combination, at 0.5 µM",-6.51%
same,inhibition,"[15]; measured here: BGB combination, at 5 µM",-8.4%
same,inhibition,"[15]; measured here: cisplatin combination, at 0.5 µM",-26.3%
same,inhibition,"[15]; measured here: cisplatin combination, at 5 µM",-27.6%
same,inhibition,[16]; at 0.5 µM,-5.65% (inactive)
same,inhibition,"[16]; cisplatin combination, at 0.5 µM",-1.58%
same,inhibition,"[16]; cisplatin combination, at 5 µM",-68.9%
same,inhibition,"[16]; measured here: BGB IC40 combination 0.05 uM, at 0.05 µM",-37.9%
same,inhibition,"[16]; single agent, at 5 µM",12.2%
same,inhibition,[17]; at 0.5 µM,-12.6% (inactive)
same,inhibition,"[17]; cisplatin combo, at 5 µM",-10.4%
same,inhibition,"[17]; measured here: BGB IC40 combination, at 0.05 µM",-14.6%
same,inhibition,[17]; [28],5.31%
same,inhibition,"[17]; single agent, at 5 µM",-3.36%
same,inhibition,[18]; at 0.5 µM,22.4% (inactive)
same,inhibition,[18]; [26],2.82%
same,inhibition,[18]; [27],31.1%
same,inhibition,"[18]; single agent, at 0.05 µM",-4.05%
same,inhibition,"[18]; single agent, at 5 µM",-21.1%
